# Measurements published in PubChem BioAssay (NCI).
# Compounds without any hit were thinned out: in the full panel of roughly 83,000, 20% have a hit.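 96-well plates, one dose, 48 hours. Percent growth reported; active if below 10.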 Unmarked numbers belong to inactive results. The source made the active and inactive calls.
# Experiments:
# Assay in all cases: NCI-60 one-dose screen, 48 h (100 = growth as untreated, 0 = no growth, -100 = all killed)
# Conditions in all cases: 10 µM unless noted
# NCI-H23 lung = test system: NCI-H23 lung
# NCI-H226 lung = test system: NCI-H226 lung
# NCI-H322M lung = test system: NCI-H322M lung
# HOP-62 NSCLC = test system: HOP-62 NSCLC
# NCI-H460 lung = test system: NCI-H460 lung
# HOP-92 NSCLC = test system: HOP-92 NSCLC
# NCI-H522 lung = test system: NCI-H522 lung
# A549/ATCC NSCLC = test system: A549/ATCC NSCLC
# 786-0 renal = test system: 786-0 renal
# COLO 205 colon = test system: COLO 205 colon
# DU-145 prostate = test system: DU-145 prostate
# K-562 leukemia = test system: K-562 leukemia
# MALME-3M melanoma = test system: MALME-3M melanoma
# MDA-MB-231 breast = test system: MDA-MB-231 breast
# RXF 393 renal = test system: RXF 393 renal
# SF-268 CNS = test system: SF-268 CNS
# SF-295 CNS = test system: SF-295 CNS
# SF-539 CNS = test system: SF-539 CNS
# UACC-257 melanoma = test system: UACC-257 melanoma
# M14 melanoma = test system: M14 melanoma
SMILES,growth (NCI-H23 lung),growth (NCI-H226 lung),growth (NCI-H322M lung),growth (HOP-62 NSCLC),growth (NCI-H460 lung),growth (HOP-92 NSCLC),growth (NCI-H522 lung),growth (A549/ATCC NSCLC),growth (786-0 renal),growth (COLO 205 colon),growth (DU-145 prostate),growth (K-562 leukemia),growth (MALME-3M melanoma),growth (MDA-MB-231 breast),growth (RXF 393 renal),growth (SF-268 CNS),growth (SF-295 CNS),growth (SF-539 CNS),growth (UACC-257 melanoma),growth (M14 melanoma)
O=S(=O)(NCCNc1nccc(-c2c(-c3cccc(F)c3)nc3occn23)n1)c1ccc(Br)cc1,87.9%,75.5%,82.1%,90.1%,68.5%,74.7%,81.8%,53.9%,76.3%,85.4%,90.4%,69.1%,76.9%,82.3%,68.3%,90.7%,99.4%,92%,98.4%,79.8%
CCn1c(SCC(=O)c2ccc(Br)cc2)nnc1-c1ccncc1,105%,99%,110%,109%,108%,114%,96%,106%,114%,114%,103%,91.5%,105%,106%,113%,96.5%,101%,99.3%,107%,108%
Cc1ccc(Sc2oc(-c3ccc(C)cc3)nc2[P+](c2ccccc2)(c2ccccc2)c2ccccc2)cc1,-17.2% (active),15.7%,10.3%,9.94% (active),-39.6% (active),-9.3% (active),-38.5% (active),7.74% (active),3.99% (active),-41.5% (active),11.6%,4.98% (active),-41.1% (active),-12.5% (active),-18.8% (active),10.9%,9.9% (active),-5.1% (active),0.818% (active),7.37% (active)
N=C(N)c1ccc(-c2ccc(-c3cc(Cl)cc(Cl)c3)o2)o1,-75.4% (active),43.9%,-77.4% (active),-72.2% (active),-78.3% (active),50.5%,-70.4% (active),-71% (active),-61.9% (active),-81.7% (active),-87.7% (active),-59.7% (active),-89.6% (active),-68.2% (active),-88.8% (active),-56.4% (active),-83.5% (active),-85% (active),-73% (active),-54.1% (active)
N#Cc1nc(-c2ccccc2)oc1S(=O)(=O)N1CCOCC1,89.9%,102%,100%,97.9%,109%,108%,-55.5% (active),94.5%,88%,0.0605% (active),103%,5.21% (active),39.6%,98.3%,91%,108%,98.5%,101%,92.8%,61.7%
O=C(Nc1cccc([N+](=O)[O-])c1)c1cc2ccccc2cc1O,-0.282% (active),1.25% (active),14.8%,0.534% (active),3.41% (active),-9.02% (active),-3.91% (active),11.1%,8.07% (active),-66.1% (active),10.6%,-9.38% (active),-23.3% (active),-43% (active),5.31% (active),18.3%,-9.62% (active),4.44% (active),-10.1% (active),19%
c1ccc(CNc2c3ccccc3nc3ccccc23)cc1,41.2%,51.7%,46.3%,46%,10.3%,25.9%,56.8%,28.5%,34.3%,7.29% (active),48.6%,12.3%,37.4%,57.9%,41.9%,62.6%,37.6%,24%,52.7%,32.3%
NC(=O)c1c(NC(=O)c2ccccc2)sc2c1CCC(=O)C2,5.93% (active),16.2%,88.2%,45.1%,11.6%,-11.5% (active),-9.03% (active),30%,28%,-49.9% (active),35%,5.24% (active),7.31% (active),0.799% (active),18.7%,17.7%,33.4%,16.1%,4.86% (active),20.9%
